According to paper PMC12864922, “TDP-43 directly inhibits mRNA accumulation in neurites through modulation of mRNA stability”:
The full ranking holds about 9,900 sequences; the median of “r (bound/input frequency ratio)” is about 0.7, and the highest 2% start at about 6.5. The full list was thinned out, with the highest values kept by preference.

B1: ENSMUSG00000042529.429|Kcnj12|20:25;182:186 (ssRNA)
RNA: GGGAGUUCUACAGUCCGACGAUCGCUUCGAUAUCCGCAUGCUAAUGUCAGUGGCUUGGGUGCACACACGAGAGAGAGAGAGAGAGAGAGAGAGAGAGAGAGAGAGAGAGAGAGAGAGAGCUGCACAGGAUGAAGCAGCUGCCCUGAGCCCAUCUGGUGCUGUGCACCUGGUCCUUGUCCAGCCGAGGGCCUGGGGGCAGAAGAACACACCAUAGGGAGGCCCUUCAUACGGUGUCUGCCCUAUGUGAGGUCAUAGAAUGUUAAAUCUAUUUUAAACGGUGAAACUGGAGAAUUUUCAUGUUAUCUCUUGCGGUCGCACUAGUGUGGAAUUCUCGGGUGUCAAGG
B2: ENSMUSG00000061578.155|Ksr2 (ssRNA)
RNA: GGGAGUUCUACAGUCCGACGAUCGCUUCGAUAUCCGCAUGCUAUAUGCAUGAUGGGUUACAUGGGUGUGUGUGUGUGUGUAACUGUUUACAAUGGUCUCCCUGCCUCUCACGGGCUGUGUUCCAGGAGAAUGCACAUAGAGAGGUUCUGUGGUCUCUGCUGUCGCCUGGUGCUGAAUCCUGAGUGGUUUCCCCACUGAGGACCCUGUGACCCUGUGACCCUUGGCCCCUCCCUUAUUGUGCACACUCAGCACCCCAUCUUCCAAGCCUUUCUUCAUCCCCCACCUUCUUUUGGGAAGGGGUGGCUCUUGCGGUCGCACUAGUGUGGAAUUCUCGGGUGUCAAGG
B3: ENSMUSG00000090935.767|Synj2bp (ssRNA)
RNA: GGGAGUUCUACAGUCCGACGAUCGCUUCGAUAUCCGCAUGCUAAUUUUAAAAAUCAGUUUACUUUCAUCUUUUCUCUUUAGGCUUUCAAUAAAGACCAGAAGGACUGAUAGACAGCUAGAGAGGAUCGUGUAGGCAUCCAGAUUAGAAUGGAAGAAUCCAUUGAACAAUCUGAGAAAACUAAUCAGGUGUUGUUUUAAUCACAUUAGUUUUAAGUUAGAUACAUGCUCUUUGUAGUAUUUUGGGUUUUAUUGUGCAAAUAAGCAAUUAAAAUAUAUUUAGAAGCCAAGUAUAAUGGUACAUGUCUCUUGCGGUCGCACUAGUGUGGAAUUCUCGGGUGUCAAGG
B4: ENSMUSG00000058297.26|Spock2|95:99;103:116;125:136;150:156;165:174;180:205 (ssRNA)
RNA: GGGAGUUCUACAGUCCGACGAUCGCUUCGAUAUCCGCAUGCUAGGCCAGAAGAGACCUGGACAACAGCAGGCAACUUAGCAAAUGGAUCCGGAAGUCAGUGCGGAGGACCCUGGCUCCAGUGGGGGAGGACUGGGGACACACGCUACACACAUACACACAUAUGAGAACACACACAUACAUGUGAGAUGUGACACACACAUGUGAGAACACACAUACUGAGAACACACACACACACACACACACACACAUGUGAGUCACCCAAAGGUCCCUAUGUUAUUGAUUUUCAAAUGCACACUUUCACACUCUUGCGGUCGCACUAGUGUGGAAUUCUCGGGUGUCAAGG
B5: ENSMUSG00000058297.23|Spock2 (ssRNA)
RNA: GGGAGUUCUACAGUCCGACGAUCGCUUCGAUAUCCGCAUGCUACCGACGGCCAGAAAGACAGGCCAGAAGAGACCUGGACAACAGCAGGCAACUUAGCAAAUGGAUCCGGAAGUCAGUGCGGAGGACCCUGGCUCCAGUGGGGGAGGACUGGGGAGUGUGGCUUGUGUGUAUGUGUGAUAUGAGAUGUGUGUGUAUGAUGUGAGAUGUGAGUGUGUGAUGUGAGAUGUGUGUAUGUGAGAUGUGUGUGUGUGUGUGUGUGUGUGUGAUGUGAGUCACCCAAAGGUCCCUAUGUUAUUGAUUUUCUCUUGCGGUCGCACUAGUGUGGAAUUCUCGGGUGUCAAGG
B6: ENSMUSG00000058297.25|Spock2 (ssRNA)
RNA: GGGAGUUCUACAGUCCGACGAUCGCUUCGAUAUCCGCAUGCUAAAGACAGGCCAGAAGAGACCUGGACAACAGCAGGCAACUUAGCAAAUGGAUCCGGAAGUCAGUGCGGAGGACCCUGGCUCCAGUGGGGGAGGACUGGGGAGUGUGGCUUGUGUGUAUGUGUGAUAUGAGAUGUGUGUGUAUGAUGUGAGAUGUGAGUGUGUGAUGUGAGAUGUGUGUAUGUGAGAUGUGUGUGUGUGUGUGUGUGUGUGUGAUGUGAGUCACCCAAAGGUCCCUAUGUUAUUGAUUUUCAAAUGCACACUCUCUUGCGGUCGCACUAGUGUGGAAUUCUCGGGUGUCAAGG
B7: ENSMUSG00000058297.22|Spock2|119:123;127:140;149:160;174:180;189:198;204:229 (ssRNA)
RNA: GGGAGUUCUACAGUCCGACGAUCGCUUCGAUAUCCGCAUGCUAAGGGUGCCGACGGCCAGAAAGACAGGCCAGAAGAGACCUGGACAACAGCAGGCAACUUAGCAAAUGGAUCCGGAAGUCAGUGCGGAGGACCCUGGCUCCAGUGGGGGAGGACUGGGGACACACGCUACACACAUACACACAUAUGAGAACACACACAUACAUGUGAGAUGUGACACACACAUGUGAGAACACACAUACUGAGAACACACACACACACACACACACACACAUGUGAGUCACCCAAAGGUCCCUAUGUUAUUCUCUUGCGGUCGCACUAGUGUGGAAUUCUCGGGUGUCAAGG
B8: ENSMUSG00000058297.26|Spock2 (ssRNA)
RNA: GGGAGUUCUACAGUCCGACGAUCGCUUCGAUAUCCGCAUGCUAGGCCAGAAGAGACCUGGACAACAGCAGGCAACUUAGCAAAUGGAUCCGGAAGUCAGUGCGGAGGACCCUGGCUCCAGUGGGGGAGGACUGGGGAGUGUGGCUUGUGUGUAUGUGUGAUAUGAGAUGUGUGUGUAUGAUGUGAGAUGUGAGUGUGUGAUGUGAGAUGUGUGUAUGUGAGAUGUGUGUGUGUGUGUGUGUGUGUGUGAUGUGAGUCACCCAAAGGUCCCUAUGUUAUUGAUUUUCAAAUGCACACUUUCACACUCUUGCGGUCGCACUAGUGUGGAAUUCUCGGGUGUCAAGG
B9: ENSMUSG00000058297.23|Spock2|113:117;121:134;143:154;168:174;183:192;198:223 (ssRNA)
RNA: GGGAGUUCUACAGUCCGACGAUCGCUUCGAUAUCCGCAUGCUACCGACGGCCAGAAAGACAGGCCAGAAGAGACCUGGACAACAGCAGGCAACUUAGCAAAUGGAUCCGGAAGUCAGUGCGGAGGACCCUGGCUCCAGUGGGGGAGGACUGGGGACACACGCUACACACAUACACACAUAUGAGAACACACACAUACAUGUGAGAUGUGACACACACAUGUGAGAACACACAUACUGAGAACACACACACACACACACACACACACAUGUGAGUCACCCAAAGGUCCCUAUGUUAUUGAUUUUCUCUUGCGGUCGCACUAGUGUGGAAUUCUCGGGUGUCAAGG
B10: ENSMUSG00000058297.24|Spock2 (ssRNA)
RNA: GGGAGUUCUACAGUCCGACGAUCGCUUCGAUAUCCGCAUGCUAGCCAGAAAGACAGGCCAGAAGAGACCUGGACAACAGCAGGCAACUUAGCAAAUGGAUCCGGAAGUCAGUGCGGAGGACCCUGGCUCCAGUGGGGGAGGACUGGGGAGUGUGGCUUGUGUGUAUGUGUGAUAUGAGAUGUGUGUGUAUGAUGUGAGAUGUGAGUGUGUGAUGUGAGAUGUGUGUAUGUGAGAUGUGUGUGUGUGUGUGUGUGUGUGUGAUGUGAGUCACCCAAAGGUCCCUAUGUUAUUGAUUUUCAAAUGCUCUUGCGGUCGCACUAGUGUGGAAUUCUCGGGUGUCAAGG
B11: ENSMUSG00000061578.90|Ksr2|236:240 (ssRNA)
RNA: GGGAGUUCUACAGUCCGACGAUCGCUUCGAUAUCCGCAUGCUAUCUGAUUUUAGAGGUCCCAUUCCAAGAUGGAAGUCACCGGUUGCCGCUGAGCACACAAUUCUGAAGGACAGUAGGCAGUCCUGCAGGUCUUUUUUAGCACAGGGCCUCUCUGGGGACCAGUCCCUGGCCUUCACCCUUCUCCCAUUUUGUAAGAACACUGUUCUAACUCACCUCAUGCCCACGCUACCCUGGGCAACUGGAGAACACCAUAGCGUUUCAGCUGAUGUGACAUUUGCACACACCUUUACCAGUUCACCAUCCUCUUGCGGUCGCACUAGUGUGGAAUUCUCGGGUGUCAAGG
B12: ENSMUSG00000090935.515|Synj2bp (ssRNA)
RNA: GGGAGUUCUACAGUCCGACGAUCGCUUCGAUAUCCGCAUGCUAUGGAGGCCCAGUGUCUGCUACCCUUCUUGUAUCUGAUGGCAUGGGUAACAGCUCUGCCAUGGGCCUGCUUACUUCUAGUAUUCACCUCAGGGCUUGGAAAUUGGUUUUGAAAGGCUUUUAGACAUAGAAAGUAAAACUAAUGGCAAGGAGGAUAAAACACUGUUGUGUGUUGUAUUGUUGAUCUAAAUAAAAAAUAUCAUUGGUAGAAGUUUUACUUUGGUUGAUAAGGAUUCUGAUAACAUUUGGGUCUCCUUAGGAAACUCUUGCGGUCGCACUAGUGUGGAAUUCUCGGGUGUCAAGG
B13: ENSMUSG00000031028.314|Tub|85:89 (ssRNA)
RNA: GGGAGUUCUACAGUCCGACGAUCGCUUCGAUAUCCGCAUGCUAUUUCUAGAGGGCAGUAGGACUUCCAUGCUGGGGCUGGCCUAUCUCCUGAUGAAAGAUUACAGUGCCAUCUCCUUCCCAUAGUUCACACACUGCCCUCCCUCCCUGACUUUAUAGGGAGAAAUCUCCUGACAUUAGAGGUGAUAGAAACCAGAGCUUUAGUCUAGUCAGGCUGUUUCUCUGGGUUGACAAGUUUAAGGUUGAACAGGCUGAUUUCUGGAAUCUCAUGAGUGGAGGGGACCCUGGUGGUUAAGAGCGGAACUCUCUUGCGGUCGCACUAGUGUGGAAUUCUCGGGUGUCAAGG

The binders below were run against TDP-43 (Homo sapiens, UniProt Q13148 1-414) (assay: RNA Bind-n-Seq with designed 260-mer pool; 25 mM Tris-HCl, 150 mM KCl, 3 mM MgCl2, BSA (printed 500 mg/mL), 20 units/mL SUPERase IN; pH not stated; 500 nM RNA pool, 1 h, 4 C; TDP-43 5, 50, 500 nM; high values mean tight binding). Settings: protein: recombinant; tags: SBP (GST cleaved off with PreScission; pGEX-GST-SBP).
Sequence of TDP-43 (Q13148 whole entry): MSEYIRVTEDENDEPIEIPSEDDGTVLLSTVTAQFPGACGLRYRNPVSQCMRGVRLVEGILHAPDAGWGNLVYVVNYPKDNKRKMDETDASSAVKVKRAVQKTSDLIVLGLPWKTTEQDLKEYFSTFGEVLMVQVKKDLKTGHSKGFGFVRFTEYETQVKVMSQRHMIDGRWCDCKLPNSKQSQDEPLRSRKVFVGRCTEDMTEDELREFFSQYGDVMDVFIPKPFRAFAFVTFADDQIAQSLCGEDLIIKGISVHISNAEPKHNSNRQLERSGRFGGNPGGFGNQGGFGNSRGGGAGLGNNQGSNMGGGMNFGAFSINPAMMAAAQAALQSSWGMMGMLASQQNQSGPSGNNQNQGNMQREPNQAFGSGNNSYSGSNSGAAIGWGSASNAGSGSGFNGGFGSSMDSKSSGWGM
Outline: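 Recombinant SBP-tagged TDP-43 at 5, 50 or 500 nM was captured on streptavidin beads, then incubated 1 h at 4 °C with 500 nM of an in vitro-transcribed 260-nt 3′ UTR oligo pool in 25 mM Tris-HCl, 150 mM KCl, 3 mM MgCl2, BSA and SUPERase IN. Bound RNA was washed, eluted with biotin, reverse transcribed, PCR-amplified and sequenced. Binding is R, each oligo's mapped-read-normalized abundance in the bound sample divided by its abundance in input. Duplicates used two independent protein batches.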

| Binder | binding signal |
| --- | --- |
| B1 | 5.54 R (bound/input frequency ratio) |
| B2 | 1.09 R (bound/input frequency ratio) |
| B3 | 0.0267 R (bound/input frequency ratio) |
| B4 | 3.09 R (bound/input frequency ratio) |
| B5 | 6.74 R (bound/input frequency ratio) |
| B6 | 6.77 R (bound/input frequency ratio) |
| B7 | 2.11 R (bound/input frequency ratio) |
| B8 | 6.34 R (bound/input frequency ratio) |
| B9 | 4.42 R (bound/input frequency ratio) |
| B10 | 9.99 R (bound/input frequency ratio) |
| B11 | 0.502 R (bound/input frequency ratio) |
| B12 | 0.412 R (bound/input frequency ratio) |
| B13 | 1.56 R (bound/input frequency ratio) |
